The values below come from PubChem BioAssay.

In assay [1] the test system is Wnt5a (protein binding on small-molecule microarray). Kind of assay: small molecules binding Wnt5a protein – biophysical, small-molecule microarray, 635/667 nm fluorescence, primary screen (AID 1142).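 Note: fluorescence read at 667 nm with signal to noise per printed feature.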 As to conditions: 635 nm fluorescence, higher = more signal.
Assay [2] can be described thus: ATP-based viability of Huh7 replicon cells – cell-based, CellTiter-Glo luminescence, basal, 48 h, cytotoxicity control for HCV replication inhibitor project, primary screen (AID 1143).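 Note: Huh7 hepatoma cells carrying a hepatitis C replication reporter with no stimulus; test concentration not given here.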 The note with it: higher = more signal, called active from +8 up or from −8 down. A general note: Replicon systems follow genome replication, usually without infectious particles.
Assay [3] can be described thus: Pseudomonas biofilm growth suppression – PAO1 strain, BacTiter-Glo luminescence, LB-PBS, primary screen (AID 1144). As to conditions: P. aeruginosa PAO1 biofilm, 12 h, higher = more signal.
Assay [4] is described as follows: basal CRE-LacZ reporter activity in PC12 – cell-based, unstimulated, primary screen (AID 1145). As to conditions: no forskolin, luminescence, 4.5 h, higher = more signal, called active from +8 up or from −8 down.
Assay [5] in a line: forskolin-driven CRE-LacZ activity in PC12 – cell-based, CRE-LacZ reporter, forskolin-stimulated, primary screen (AID 1146).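 Note: PC12 cells with 6xCRE LacZ reporter stimulated by forskolin 10 µM; beta-galactosidase reporter signal reflecting CREB driven transcription.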 The note with it: luminescence, 4.5 h, higher = more signal, called active from +8 up or from −8 down.
Assay [6] concerns the target Streptavidin (Streptomyces avidinii) (UniProt P22629). Kind of assay: compounds binding control protein streptavidin – biophysical, small-molecule microarray, 635/667 nm fluorescence, artefact control for SMM compound annotation, primary screen (AID 1147).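 Note: signal reflects streptavidin binding to arrayed compounds as a control protein.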 As to conditions: higher = more signal.
Assay [7] can be described thus: probe aInhba binding on compound microarray – biochemical, small-molecule microarray, 635/667 nm fluorescence, primary screen (AID 1148).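 Note: score merges 667nm spot fluorescence with signal-to-noise for antibody binding to printed compounds.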 The note with it: higher = more signal.
Assay [8] concerns the target Torsin-1A (Homo sapiens) (UniProt O14656). Briefly: TOR1A wild-type binding on microarray – cell lysate, small-molecule microarray, lysate, 635/667 nm, primary screen (AID 1149). The note with it: COS7 hTOR1A-WT lysate, 635 nm fluorescence, higher = more signal.
Assay [9] shares this target. Briefly: torsin A mutant lysate binding on microarrays – cell lysate, small-molecule microarray, COS7 lysate, 635/667 nm fluorescence, primary screen (AID 1150).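 Note: score pools 667 nm emission and signal to noise measuring lysate protein binding.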 As to conditions: COS7 hTOR1A mutant lysate, 635 nm fluorescence, higher = more signal.
Assay [10] has as its system Sonic hedgehog protein (Shh). Kind of assay: Sonic hedgehog microarray binding compounds – biochemical, small-molecule microarray, 635/667 nm fluorescence, primary screen (AID 1151).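 Note: Shh protein binding to compounds spotted on small-molecule microarray slides; score combines spot fluorescence intensity with signal-to-noise across triplicate slides.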 The note with it: 635 nm fluorescence, higher = more signal.
Assay [11] can be described thus: optical density shifts of acrAB sulA E. coli – strain DRC41, OD650, 48 h, E. coli filamentation inducer project, primary screen (AID 1152).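 Note: E. coli MC1000 strain DRC41 lacking acrAB efflux pump and sulA.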 The note with it: higher = more signal, called active from +8 up or from −8 down.
A short description of assay [12]: probe aLefty1 binding on compound microarray – biochemical, small-molecule microarray, 635/667 nm fluorescence, primary screen (AID 1153).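 Note: score merges spot fluorescence with signal-to-noise ratio from the scanned slide images.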 The note with it: higher = more signal.
Assay [13] is described as follows: plasmodial surface anion channel blockers, osmotic lysis – cell-based, P. falciparum Indochina, OD700, 1 h, primary screen (AID 1154). The note with it: P. falciparum Indochina infected RBC osmotic lysis, higher = more signal, called active from +8 up or from −8 down.
Assay [14] can be described thus: plasmodial surface anion channel blockers, osmotic lysis – cell-based, P. falciparum Indochina, OD700, 2 h, primary screen (AID 1155).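 Note: lysis reports solute entry through the parasite surface anion channel PSAC.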 The note with it: P. falciparum Indochina infected erythrocytes, higher = more signal, called active from +8 up or from −8 down.
A short description of assay [15]: changes in parasitized red cell lysis, either direction – P. falciparum Indochina, OD700, 3 h, PSAC antagonist project, primary screen (AID 1156). As to conditions: P. falciparum-infected erythrocytes, osmotic lysis, higher = more signal, called active from +8 up or from −8 down.
Assay [16] is described as follows: plasmodial surface anion channel blockers, osmotic lysis – cell-based, P. falciparum Indochina, OD700, 18 h, primary screen (AID 1157). The note with it: P. falciparum Indochina infected erythrocytes, osmotic lysis OD700, 18 h; higher = more signal, called active from +8 up or from −8 down.
Assay [17] can be described thus: S6 kinase pathway phospho-S6 level changes – cell-based, A549, cytoblot, luminescence, serum-stimulated, primary screen (AID 1158).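 Note: serum-stimulated A549 lung adenocarcinoma cells; signal is phosphorylated S6 detected by cytoblot immunostaining with HRP secondary.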 The note with it: 5 h, higher = more signal.
Assay [18] has as its target NADPH oxidase 2 (Homo sapiens) (UniProt P04839). Kind of assay: compounds shifting NOX2 Amplex Red fluorescence – cell-based, HEK293-NOX2, PMA-stimulated, NOX inhibitor project, primary screen (AID 1159). Note: test concentration not given here. As to conditions: 45 min, higher = more signal, called active from +8 up or from −8 down.
Assay [19] has as its target NADPH oxidase 4 (Homo sapiens) (UniProt Q9NPH5). Kind of assay: compounds shifting NOX4 Amplex Red fluorescence – cell-based, HEK293-NOX4, tetracycline-induced, NOX inhibitor project, primary screen (AID 1160). As to conditions: HEK293-NOX4, Amplex Red H2O2 fluorescence, 45 min; higher = more signal, called active from +8 up or from −8 down.
The target in assay [20] is NADPH oxidase 5 (Homo sapiens) (UniProt Q96PH1). Briefly: compounds shifting NOX5 Amplex Red fluorescence – cell-based, HEK293-NOX5, NOX inhibitor project, primary screen (AID 1161). As to conditions: HEK293-NOX5, ionomycin, 45 min, higher = more signal.
Chain of NADPH oxidase 5 (Homo sapiens) (Q96PH1 whole entry, looked up): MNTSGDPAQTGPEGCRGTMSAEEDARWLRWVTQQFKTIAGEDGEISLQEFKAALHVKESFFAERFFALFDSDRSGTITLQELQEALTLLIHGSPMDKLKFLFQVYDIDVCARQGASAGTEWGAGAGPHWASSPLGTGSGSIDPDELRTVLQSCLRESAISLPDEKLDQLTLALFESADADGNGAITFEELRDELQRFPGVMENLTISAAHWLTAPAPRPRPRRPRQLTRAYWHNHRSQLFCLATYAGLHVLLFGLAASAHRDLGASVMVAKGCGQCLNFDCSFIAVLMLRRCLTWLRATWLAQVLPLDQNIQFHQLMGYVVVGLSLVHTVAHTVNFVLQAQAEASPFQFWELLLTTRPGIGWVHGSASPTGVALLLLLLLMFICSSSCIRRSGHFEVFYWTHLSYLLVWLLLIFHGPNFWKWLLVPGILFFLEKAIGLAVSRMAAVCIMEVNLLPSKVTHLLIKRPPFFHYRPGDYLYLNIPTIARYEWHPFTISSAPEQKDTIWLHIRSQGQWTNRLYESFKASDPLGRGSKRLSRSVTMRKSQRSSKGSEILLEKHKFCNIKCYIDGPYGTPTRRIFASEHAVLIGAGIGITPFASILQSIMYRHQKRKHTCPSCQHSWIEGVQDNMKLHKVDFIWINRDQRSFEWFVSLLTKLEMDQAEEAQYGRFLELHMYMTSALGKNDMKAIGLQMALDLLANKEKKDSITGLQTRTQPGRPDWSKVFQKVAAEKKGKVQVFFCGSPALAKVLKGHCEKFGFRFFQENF

SMILES strings stand for the structures. Activity calls are given as the source filed them. Unless noted, the rule behind the calls is not given here.

Chain of Streptavidin (Streptomyces avidinii) (P22629 whole entry, looked up): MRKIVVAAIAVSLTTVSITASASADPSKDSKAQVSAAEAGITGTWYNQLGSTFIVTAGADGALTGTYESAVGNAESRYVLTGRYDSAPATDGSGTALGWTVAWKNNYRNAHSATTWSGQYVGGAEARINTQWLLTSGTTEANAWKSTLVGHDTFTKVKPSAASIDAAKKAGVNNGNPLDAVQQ
Chain of Torsin-1A (Homo sapiens) (O14656 whole entry, looked up): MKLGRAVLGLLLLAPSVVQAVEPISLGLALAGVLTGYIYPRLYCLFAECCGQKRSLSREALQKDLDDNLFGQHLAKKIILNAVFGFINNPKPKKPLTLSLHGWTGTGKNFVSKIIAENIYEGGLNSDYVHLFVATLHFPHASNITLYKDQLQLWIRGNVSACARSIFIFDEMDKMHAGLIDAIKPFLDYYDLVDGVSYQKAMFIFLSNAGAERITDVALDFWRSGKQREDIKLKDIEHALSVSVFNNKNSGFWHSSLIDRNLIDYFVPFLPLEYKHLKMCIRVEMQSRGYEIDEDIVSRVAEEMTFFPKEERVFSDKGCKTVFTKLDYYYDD
Chain of NADPH oxidase 2 (Homo sapiens) (P04839 whole entry, looked up): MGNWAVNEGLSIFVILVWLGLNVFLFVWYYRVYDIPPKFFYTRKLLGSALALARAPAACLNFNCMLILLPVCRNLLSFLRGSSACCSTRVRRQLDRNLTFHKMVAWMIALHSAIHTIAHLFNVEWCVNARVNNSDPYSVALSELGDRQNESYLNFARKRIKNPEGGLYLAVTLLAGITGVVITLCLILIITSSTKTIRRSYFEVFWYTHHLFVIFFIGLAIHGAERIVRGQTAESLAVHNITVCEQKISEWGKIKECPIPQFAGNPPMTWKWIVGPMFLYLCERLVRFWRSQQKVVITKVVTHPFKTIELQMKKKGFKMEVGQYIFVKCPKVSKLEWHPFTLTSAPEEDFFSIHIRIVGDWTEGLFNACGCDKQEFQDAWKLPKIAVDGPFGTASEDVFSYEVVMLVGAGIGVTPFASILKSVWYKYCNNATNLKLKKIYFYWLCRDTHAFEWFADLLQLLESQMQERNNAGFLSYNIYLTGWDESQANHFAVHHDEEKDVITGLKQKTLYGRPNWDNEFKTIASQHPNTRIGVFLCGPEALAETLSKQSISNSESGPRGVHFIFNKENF
Chain of NADPH oxidase 4 (Homo sapiens) (Q9NPH5 whole entry, looked up): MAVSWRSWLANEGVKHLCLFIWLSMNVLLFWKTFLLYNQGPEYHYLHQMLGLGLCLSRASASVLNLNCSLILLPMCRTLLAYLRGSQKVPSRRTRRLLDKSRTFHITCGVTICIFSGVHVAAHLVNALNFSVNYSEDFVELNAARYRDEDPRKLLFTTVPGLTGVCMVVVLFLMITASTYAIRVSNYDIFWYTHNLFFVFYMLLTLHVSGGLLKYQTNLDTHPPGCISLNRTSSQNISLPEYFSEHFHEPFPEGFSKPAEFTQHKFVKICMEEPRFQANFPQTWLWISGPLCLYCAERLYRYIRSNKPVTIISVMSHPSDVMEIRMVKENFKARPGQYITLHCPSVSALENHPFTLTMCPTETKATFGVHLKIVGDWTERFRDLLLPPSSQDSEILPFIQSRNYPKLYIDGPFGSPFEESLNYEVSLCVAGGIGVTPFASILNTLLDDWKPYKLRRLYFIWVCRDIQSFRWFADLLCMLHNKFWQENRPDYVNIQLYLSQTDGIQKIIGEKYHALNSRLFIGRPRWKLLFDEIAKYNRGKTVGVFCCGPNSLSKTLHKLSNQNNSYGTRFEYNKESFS

Consider `COc1ccc(C(=O)Nc2ccc3c(c2)[C@]2(O[C@@H](CCO)[C@H]([Si](C)(C)c4ccc(OC)cc4)[C@H]2C)C(=O)N3Cc2ccccc2)cc1`, for which the composite z-score in assay [1] is 0.476; in [6] it was 0.328; in [7], -0.0209; with Torsin-1A (Homo sapiens) [8], 0.816; in the assay with Torsin-1A (Homo sapiens) [9], 0.671; in assay [10], 1.83. The composite z-score in [12] is -0.147. The z-score is -8.09 (active) in [2]; -1.18 (inactive) in [3]; 1.82 (inactive) in [4]; -0.606 (inactive) in assay [5]; 0.257 (inactive) in assay [11]; 4.99 (inactive) in [13]. Also, the z-score in [14] is 1.42 (inactive); in [15], 2.07 (inactive); in assay [16] it was -0.237 (inactive); in assay [17], 0.776; in assay [18], -5.81 (inactive); in [19], -1.21 (inactive). In addition, the z-score in assay [20] amounted to 0.304.

Turning to `O=C1C[C@@](C(=O)O)(c2ccc([N+](=O)[O-])cc2)[C@@H](c2ccc(CO)cc2)N1CC12CC3CC(CC(C3)C1)C2`, the composite z-score is 0.319 in assay [1]; 0.791 in [6]; -0.0759 in assay [7]; 0.734 with Torsin-1A (Homo sapiens) [8]; 0.949 with Torsin-1A (Homo sapiens) [9]; 1.76 in [10]. This molecule also came in with a composite z-score in assay [12] of 0.0041. The z-score is -5.13 (inactive) in assay [2]; -1.03 (inactive) in assay [3]; -0.322 (inactive) in assay [4]; 0.351 (inactive) in assay [5]; -0.146 (inactive) in assay [11]; 6.47 (inactive) in assay [13]. Besides, the z-score in assay [14] was 0.964 (inactive); in assay [15], 2.67 (inactive); in assay [16], 0.279 (inactive); in [17], 0.469; in assay [18], -0.545 (inactive); in assay [19], -2.72 (inactive). In assay [20], the z-score is -1.01.

With `COc1ccccc1CN1C(=O)c2ccccc2[C@@H](C(=O)NCC(C)C)[C@@H]1c1ccc(CO)cc1`, the composite z-score was 0.572 in assay [1]; -0.378 in assay [6]; -0.145 in assay [7]; -0.114 with Torsin-1A (Homo sapiens) [8]; 0.526 with Torsin-1A (Homo sapiens) [9]; 0.0072 in [10]. For the same molecule, in [12], the composite z-score is -0.0061. The z-score was -0.922 (inactive) in assay [2]; 0.34 (inactive) in assay [3]; -0.258 (inactive) in assay [4]; -0.992 (inactive) in assay [5]; 1.08 (inactive) in assay [11]; 1.12 (inactive) in assay [13]. The z-score in assay [14] is 0.157 (inactive); in assay [15], 1.23 (inactive); in assay [16], 0.206 (inactive); in assay [17], -0.195; in assay [18] it was 1.78 (inactive); in assay [19], -0.496 (inactive). For the same molecule, the z-score in [20] was 1.67.

In the case of `CCCCC(=C=CC[C@H](O)c1cccc(OCCO)c1)C[C@H](O)COCc1ccccc1`, the composite z-score in assay [1] is -0.122; in assay [6], 0.206; in [7] it was -0.101; in the assay with Torsin-1A (Homo sapiens) [8], 0.139; with Torsin-1A (Homo sapiens) [9], 0.0056; in assay [10], 0.508. In assay [12], this molecule registered a composite z-score of -0.0984. In addition, the z-score in assay [2] was -1.33 (inactive); in assay [3], -0.295 (inactive); in [4], 3.54 (inactive); in [5], 1.04 (inactive); in [11], 0.483 (inactive); in [13], 15.3 (active). For the same molecule, the z-score in assay [14] was 2.48 (inactive); in assay [15], 0.658 (inactive); in assay [16] it was 1.02 (inactive); in [17], 0.949; in [18], -2.67 (inactive); in assay [19], -1.29 (inactive). The z-score in [20] was -2.41.

As to `CCC[C@@H]1C[C@@]1(CCC)[C@@H](NC(=O)c1ccco1)c1ccc(Cl)cc1`, the composite z-score in assay [1] was -0.114; in assay [6], -0.489; in assay [7], 0.0074; with Torsin-1A (Homo sapiens) [8], -1.5; with Torsin-1A (Homo sapiens) [9], -0.94; in assay [10] it was -0.323. For the same molecule, in [12], the composite z-score is -0.0035. The z-score in assay [2] was -2.99 (inactive); in assay [3], 0.789 (inactive); in assay [4] it was 0.58 (inactive); in assay [5], 0.974 (inactive); in assay [11], -1.37 (inactive); in [13] it was 1.85 (inactive). In addition, the z-score is 0.238 (inactive) in [14]; 0.425 (inactive) in assay [15]; 0.469 (inactive) in [16]; -0.0915 in assay [17]; -1.46 (inactive) in [18]; -3.83 (inactive) in assay [19]. In assay [20], the z-score was -0.796.

On to `NC(=O)[C@@H]1[C@H]2C(=O)O[C@H](c3ccccc3)[C@H](c3ccccc3)N2[C@H](c2ccccc2OCCO)[C@@]12C(=O)Nc1ccc(C#CCCO)cc12`, for which the composite z-score in assay [1] was -0.335; in [6], 0.837; in assay [7], -0.0407; in the assay with Torsin-1A (Homo sapiens) [8] it was -0.969; with Torsin-1A (Homo sapiens) [9], 0.115; in assay [10], -0.116. The molecule further gave a composite z-score in assay [12] of -0.0464. The z-score in assay [2] is -3.21 (inactive); in [3] it was -0.663 (inactive); in assay [4], 0.299 (inactive); in assay [5], -0.445 (inactive); in assay [11] it was 1.41 (inactive); in [13] it was 14.3 (active). Also, the z-score in assay [14] was 0.966 (inactive); in assay [15], -2.23 (inactive); in assay [16], -1.18 (inactive); in assay [17], 1.02; in assay [18], 2.03 (inactive); in assay [19], 1.18 (inactive). Also, in assay [20], the z-score was determined as 1.02.

Take `CCOC(=O)C1=CC[C@@H](c2cccc(Br)c2)N(S(=O)(=O)c2ccc(C)cc2)[C@H]1c1ccc([N+](=O)[O-])cc1`: the composite z-score was 0.559 in assay [1]; 1.22 in assay [6]; 0.157 in assay [7]; 0.907 in the assay with Torsin-1A (Homo sapiens) [8]; 0.469 in the assay with Torsin-1A (Homo sapiens) [9]; 0.778 in [10]. Moreover, the composite z-score in assay [12] came out at 0.0509. The z-score in assay [2] is -2.18 (inactive); in [3] it was -0.314 (inactive); in assay [4] it was -0.63 (inactive); in [5] it was 0.115 (inactive); in assay [11], -1.22 (inactive); in assay [13] it was 1.27 (inactive). Further, the z-score in assay [14] was 1.55 (inactive); in [15] it was -0.0988 (inactive); in assay [16], 1.29 (inactive); in [17], -0.68; in [18], 1.24 (inactive); in assay [19], 0.77 (inactive). In addition, the z-score in assay [20] is 0.165.

On to `Cc1ccc(F)cc1S(=O)(=O)N[C@@H]1CCN(C(=O)c2ccc(OC(C)C)cc2)C1`, for which the composite z-score in assay [1] came out at 0.336; in assay [6], 0.224; in assay [7], 0.143; with Torsin-1A (Homo sapiens) [8], 0.0677; with Torsin-1A (Homo sapiens) [9] it was 0.196; in [10] it was 0.975. The composite z-score in assay [12] was -0.0973. Also, the z-score was -0.798 (inactive) in assay [2]; 0.595 (inactive) in assay [3]; 2.66 (inactive) in [4]; -0.906 (inactive) in [5]; 0.295 (inactive) in assay [11]; 2.54 (inactive) in assay [13]. The z-score in assay [14] was 1.02 (inactive); in [15], 0.79 (inactive); in assay [16], 0.427 (inactive); in assay [17], -0.102; in [18], -0.471 (inactive); in assay [19] it was -0.0285 (inactive). Further, the z-score in assay [20] is -0.257.
